Source: PubChem (Broad Institute)
This is a sample that favours compounds with a hit; in the whole collection about 1.4% have one here.
CFTR F508del cor – F508del CFTR correction, initial screen, CFBE line, single point | CFBE cells, YFP halide quenching; stimulated with forskolin plus potentiator P3; % fluorescence drop versus neutral controls | activity (quench increase), % at 7.58 µM | 0.36% of 350,000 active;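 active = mean added fluorescence quench of at least 8% versus neutral control, with both replicates also reaching 8%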;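 note: cells transiently co-express mutant CFTR-F508del with the halide-sensitive YFP; corrector assay measuring rescue of mutant channel to the surface after 24 h compound exposure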
ARNT-TACC3 inh – disruptors of ARNT/TACC3 protein interaction, primary screen, biochemical, AlphaScreen, single concentration | Transforming acidic coiled-coil-containing protein 3 (Homo sapiens), Q9Y6A5 | AlphaScreen His-ARNT PAS-B/GST-TACC3 binding, luminescence; TACC3 fragment carries E629A point mutation | inhibition, % at 9.99 µM | 0.66% of 390,000 active;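 active = mean inhibition of replicates at least 50% and at least half of replicates each reaching 50%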
PglD DTNB – C. jejuni PglD acetyltransferase inhibitors, primary screen, biochemical, DTNB colorimetric, single point. AID 602405, 2012. 0.098% of 360,000 active. inhibition, % at 12.5 µM. purified PglD enzyme, DTNB colorimetric CoA detection. UDP-N-acetylbacillosamine N-acetyltransferase PglD (Campylobacter jejuni); in the data active = inhibition above about 16%, passing the limit was not always enough
Statin myotox sup – suppressors of statin myotoxicity in C2C12 myotubes, primary screen, cell-based, single point, plate reader; C2C12 myotubes + simvastatin, ATP luminescence, 48 h; scaled: DMSO 0, geranylgeraniol control 100; rescue of ATP level, % at 7.49 µM; 0.78% of 330,000 active;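 active = mean ATP rescue above about 67%, or every replicate alone reaching that limit, limit read from the data, passing the limit was not always enough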;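 note: myotubes were challenged with 10 µM simvastatin during compound exposure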
Numbers stand for hits; 0 = inactive; - = no result shown.

SMILES	CFTR F508del cor	ARNT-TACC3 inh	PglD DTNB	Statin myotox sup
COc1ccc(NC(=O)N2CCCCN3[C@H](C2)[C@@H](c2ccc(C4=CCCC4)cc2)[C@@H]3CO)cc1	0	-	0	-
S=C1N(c2ccccc2)C(c2ccccc2)N2CCCN12 (configuration not stated)	-	0	0	132
O=c1[nH]c(/C=C\c2ccc(O)c(O)c2)nc(O)c1[N+](=O)[O-]	0	37	0	0
COc1ccc([Si](C)(C)[C@H]2[C@H](CC(=O)N(CCO)Cc3ccccc3)O[C@@]3(C(=O)N(C)c4ccccc43)[C@@H]2C)cc1	0	0	0	-
C[C@H](NC(=O)C[C@@H]1C[C@@H]2c3cc(NC(=O)CN(C)C)ccc3O[C@@H]2[C@H](CO)O1)c1ccccc1	0	0	0	0
COc1ccccc1NC(=O)NC1(C(=O)N2CCCCCC2)CCCCC1	-	0	0	106
CCOC(=O)CN1C(=O)S/C(=C\c2ccc3c(c2)OCO3)C1=O	0	0	0	0
Cn1c(-c2ccccc2)cnc1N	-	57.5	0	0
CC[C@H]1OC(=O)[C@H](C)[C@@H](O[C@H]2C[C@@](C)(OC)[C@@H](O)[C@H](C)O2)[C@H](C)[C@@H](O[C@@H]2O[C@H](C)C[C@H](N(C)C)[C@H]2O)[C@](C)(O)C[C@@H](C)C(=O)[C@H](C)[C@@H](O)[C@]1(C)O	9.0	0	0	0
CC(Oc1ccccc1Cl)C(=O)Nc1ccc(S(=O)(=O)Nc2nccs2)cc1 (configuration not stated)	8.7	0	0	0
CCOC(=O)c1cc2cc(CC(=O)c3ccc(OCC)cc3O)ccc2o1	-	0	0	97
CN(CC(=O)NCCc1ccc(S(N)(=O)=O)cc1)CC(=O)Nc1ccc(Cl)c(C(F)(F)F)c1	13	-	0	0
C=CCNC(=O)C(C#N)c1nc2ccccc2nc1N1CCCCCC1 (configuration not stated)	-	0	-	86
C[C@H](C(=O)N(C)C[C@@H]1OCc2ccccc2-c2ccccc2C(=O)N([C@H](C)CO)C[C@H]1C)c1ccccc1	0	0	0	-
CC1(C)N=C(N)N=C(N)N1c1ccc(F)cc1F	-	0	0	104
CCOC(=O)N1CCN(c2c(N3CCN(c4cc(C)ccc4C)CC3)c(=O)c2=O)CC1	0	0	0	102
CC(C)NC(=O)N(C)C[C@H]1Oc2ccc(NC(=O)Cc3ccccc3)cc2C(=O)N([C@H](C)CO)C[C@H]1C	0	0	0	0
C[C@H](CO)N1C[C@H](C)[C@H](CN(C)Cc2ccc(C(=O)Nc3ccccc3N)cc2)Oc2ccc(NC(=O)Nc3cccc4ccccc34)cc2CC1=O	0	0	0	240
C[C@@H]1CN([C@@H](C)CO)C(=O)c2cc(NC(=O)Nc3cccc4ccccc34)ccc2O[C@@H](C)CCCCO[C@@H]1CN(C)Cc1ccc2c(c1)OCO2	8.8	0	0	0
COC(=O)[C@@H]1[C@@H](CO)[C@@H]2Cn3c(ccc(-c4ccccc4)c3=O)[C@@H]2N1Cc1ccccc1F	0	0	0	0
COCC(=O)Nc1ccc2nc3n(c(=O)c2c1)CCCCC3	0	0	0	0
COc1cccc(C(C(=O)NC(C)(C)C)N(C(=O)CCC(=O)Nc2cc(C)on2)C(C)C)c1OC (configuration not stated)	-	0	-	-
O=C(N/N=C/c1cc2c(cc1Br)OCO2)c1cccnc1	0	-	-	-
O=C1c2ccccc2-c2onc3ccc(N4CCCC4)c1c23	0	0	-	-
CC1(C)N=C(N)N=C(N)N1c1cc(Cl)ccc1Cl	-	-	0	0
SMILES	CFTR F508del cor	ARNT-TACC3 inh	PglD DTNB	Statin myotox sup
COc1ccc(S(=O)(=O)Nc2ccc3c(c2)C(=O)N([C@@H](C)CO)C[C@@H](C)[C@@H](CN(C)S(C)(=O)=O)OCCCC[C@@H](C)O3)cc1	0	0	0	-
Cc1ccnc(NC(c2ccccc2)c2ccc3cccnc3c2O)c1 (configuration not stated)	0	0	0	0
COCC(=O)Nc1ccc2c(c1)[C@@H]1C[C@@H](CC(=O)NCCc3ccccc3)O[C@@H](CO)[C@@H]1O2	0	0	0	0
COc1ccc(S(=O)(=O)Nc2ccc3c(c2)C(=O)N([C@@H](C)CO)C[C@H](C)[C@@H](CN(C)Cc2ccc(Cl)c(Cl)c2)OCCCC[C@@H](C)O3)cc1	0	0	0	0
C[C@H](CO)N1C[C@H](C)[C@@H](CN(C)Cc2ccc(Cl)c(Cl)c2)Oc2ccc(NS(=O)(=O)c3cn(C)cn3)cc2CC1=O	0	0	0	166
O=c1ccnc(NCCc2ccccc2)[nH]1	-	0	0	99
Cc1nn2c(-c3ccc(S(=O)(=O)N4CCN(CCO)CC4)o3)nnc2c2ccccc12	0	0	0	0
O=C(C[C@H]1CC[C@@H]2[C@H](COC[C@@H](O)CN2S(=O)(=O)c2ccccc2)O1)Nc1ccc(-c2ccccc2)cc1	8.3	0	0	0
COc1ccccc1-n1nnnc1SCC(=O)Nc1ccccn1	-	0	0	72
C[C@@H]1CN([C@H](C)CO)C(=O)Cc2cc(NS(=O)(=O)c3ccccc3)ccc2O[C@H]1CN(C)C(=O)Nc1cccc2ccccc12	0	0	0	0
CNC[C@H]1Oc2cc(-c3cncnc3)ccc2S(=O)(=O)N([C@@H](C)CO)C[C@H]1C	0	0	0	0
Cc1ccc(Nc2nc(CSc3nnc(-c4cccnc4)n3-c3ccccc3F)cs2)cc1	8.6	-	-	-
COc1ccc(S(=O)(=O)Nc2ccc3c(c2)C(=O)N([C@H](C)CO)C[C@H](C)[C@H](CN(C)Cc2ccc(Cl)c(Cl)c2)OCCCC[C@@H](C)O3)cc1	0	0	0	79
CCCC(=O)NC(=S)Nc1cccc(C(C)=O)c1	-	0	0	114
CO[C@H]1O[C@H](CO)[C@@H](OC(=O)Nc2ccccc2-c2ccccc2)[C@H](OC(=O)Nc2ccccc2-c2ccccc2)[C@@H]1OC(=O)Nc1ccccc1-c1ccccc1	0	-	-	-
COc1cc(/C=N/NC(=O)c2cc(-c3c(C)nn(-c4ccccc4)c3C)n[nH]2)ccc1O	14	-	0	0
CCOC(=O)c1cc(NC(=O)NCc2ccco2)c(C)nc1C	-	0	0	83
NC(=O)[C@@H]1CCCNc2c(I)cc([N+](=O)[O-])cc2C(=O)N[C@@H](CCC(=O)O)C(=O)N[C@@H](CO)C(=O)N1	-	0	0	0
CCOC(=O)c1cnn(-c2ncnc3sc(C)c(C)c23)c1N	-	0	0	81
C[C@@H]1CN([C@H](C)CO)C(=O)c2cc(NC(=O)Nc3ccc(C(F)(F)F)cc3)ccc2O[C@@H]1CN(C)Cc1ccc(C(=O)Nc2ccccc2N)cc1	0	0	0	113
CCN1CCN(c2cc(C)c3cc(NC(=O)c4ccc(OC)c(OC)c4)ccc3n2)CC1	13	0	0	0
Cc1cnc(-c2nnc(N(C)C(=O)c3cccnc3)s2)cn1	-	-	0	108
Cc1noc(C)c1NC(=O)Nc1ccc2c(c1)C(=O)N([C@@H](C)CO)C[C@@H](C)[C@@H](CN(C)S(=O)(=O)c1ccc(Cl)cc1)OCCCC[C@H](C)O2	0	0	0	-
CN1CCN(c2cc(N3CCN(C(=O)c4ccco4)CC3)c3c4c(onc24)-c2ccccc2C3=O)CC1	-	0	0	0
